Test results reported in PubChem BioAssay (NCI).
The panel holds about 83,000 compounds, 20% with a hit somewhere; the sample as a whole holds those more often.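 Method: cells in 96-well plates; compound added at one concentration; 48 h incubation; percent growth measured; values under 10 scored active.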 Active and inactive are the calls of the source.

Assays:
Experiment in all cases: NCI-60 one-dose screen, 48 h (100 = growth as untreated, 0 = no growth, -100 = all killed)
EKVX NSCLC = conditions: 10 µM unless noted
SN12C renal = conditions: 10 µM unless noted
UO-31 renal = conditions: 10 µM unless noted
TK-10 renal = conditions: 10 µM unless noted
ACHN renal = conditions: 10 µM unless noted
A498 renal = conditions: 10 µM unless noted
CCRF-CEM leukemia = conditions: 10 µM unless noted
RPMI-8226 leukemia = conditions: 10 µM unless noted
OVCAR-8 ovarian = conditions: 10 µM unless noted
OVCAR-5 ovarian = conditions: 10 µM unless noted
OVCAR-4 ovarian = conditions: 10 µM unless noted
SK-OV-3 ovarian = conditions: 10 µM unless noted
IGROV1 ovarian = conditions: 10 µM unless noted
HS 578T breast = conditions: 10 µM unless noted
NCI/ADR-RES ovarian = conditions: 10 µM unless noted
MOLT-4 leukemia = conditions: 10 µM unless noted
SR leukemia = conditions: 10 µM unless noted
CAKI-1 renal = conditions: 10 µM

Measured: growth

COC(=O)c1nc(-c2ccc(C)cc2)oc1S(=O)(=O)N1CCN(c2oc(-c3ccccc3)nc2C#N)CC1
inactive: EKVX NSCLC 106% | SN12C renal 100% | UO-31 renal 94% | TK-10 renal 111% | ACHN renal 100% | A498 renal 85.8% | CCRF-CEM leukemia 39.8% | RPMI-8226 leukemia 97.7% | OVCAR-8 ovarian 102% | OVCAR-5 ovarian 108% | OVCAR-4 ovarian 106% | SK-OV-3 ovarian 119% | IGROV1 ovarian 106% | HS 578T breast 108% | NCI/ADR-RES ovarian 103%

CCc1ccc(NC(=O)N[C@@H](Cc2cccc(F)c2)C(=O)N[C@@H]2C(=O)N3CCC[C@H]3C(=O)N3CCCC[C@H]3C(=O)N[C@@H](CO)C(=O)N3C[C@H](C)C[C@H]3C(=O)O[C@H]2C)c(F)c1
inactive: EKVX NSCLC 34% | SN12C renal 20.3% | UO-31 renal 29.4% | TK-10 renal 61.1% | ACHN renal 32.2% | CCRF-CEM leukemia 37.7% | MOLT-4 leukemia 39.3% | SR leukemia 31.4% | RPMI-8226 leukemia 20.3% | OVCAR-8 ovarian 20.9% | OVCAR-5 ovarian 36.4% | OVCAR-4 ovarian 24.6% | SK-OV-3 ovarian 21.8% | IGROV1 ovarian 39.5% | HS 578T breast 35.5% | NCI/ADR-RES ovarian 60.6%

CS(=O)c1nccc(-c2c(-c3ccc(F)c(OCc4ccccc4)c3)nc3sccn23)n1 (centres undefined)
inactive: EKVX NSCLC 83% | SN12C renal 97.4% | UO-31 renal 94.9% | TK-10 renal 106% | ACHN renal 82.6% | A498 renal 94.2% | CCRF-CEM leukemia 76.4% | MOLT-4 leukemia 32.2% | RPMI-8226 leukemia 60.6% | OVCAR-8 ovarian 96.1% | OVCAR-5 ovarian 104% | SK-OV-3 ovarian 114% | IGROV1 ovarian 68.7% | HS 578T breast 101% | NCI/ADR-RES ovarian 102%
active: SR leukemia -1.23%

COc1ccc(CCN2C(=O)CSC2=S)cc1OC
inactive: EKVX NSCLC 103% | SN12C renal 93% | UO-31 renal 83% | TK-10 renal 55.6% | ACHN renal 100% | CAKI-1 renal 84.6% | CCRF-CEM leukemia 63% | MOLT-4 leukemia 88.7% | SR leukemia 64.6% | RPMI-8226 leukemia 32.8% | OVCAR-8 ovarian 98.6% | OVCAR-5 ovarian 104% | OVCAR-4 ovarian 100% | IGROV1 ovarian 102% | HS 578T breast 104% | NCI/ADR-RES ovarian 101%

N#C/C(=C\c1ccc(N2CCCCC2)cc1)C(=O)Nc1sc2c(c1C#N)CCC2
inactive: EKVX NSCLC 98.4% | SN12C renal 88.9% | UO-31 renal 91.2% | TK-10 renal 108% | ACHN renal 72.5% | MOLT-4 leukemia 104% | SR leukemia 97.6% | RPMI-8226 leukemia 69.3% | OVCAR-8 ovarian 99.8% | OVCAR-5 ovarian 93.7% | OVCAR-4 ovarian 84.5% | SK-OV-3 ovarian 96.6% | IGROV1 ovarian 102% | HS 578T breast 99.3% | NCI/ADR-RES ovarian 95.7%
active: CCRF-CEM leukemia -4.06%

COc1cc2c3c(n(CCCNCC4CC4)c(=O)c2cc1OC)-c1cc2c(cc1C3=O)OCO2
active: ACHN renal -73.1% | CCRF-CEM leukemia -9.44% | RPMI-8226 leukemia -42.8% | OVCAR-8 ovarian -60.5% | OVCAR-5 ovarian -66.8% | OVCAR-4 ovarian 1.27% | SK-OV-3 ovarian 8.75% | NCI/ADR-RES ovarian -13.6%
inactive: EKVX NSCLC 66% | SN12C renal 44.6% | UO-31 renal 49.8% | TK-10 renal 72.5% | A498 renal 68.6% | IGROV1 ovarian 56% | HS 578T breast 95.3%

CN1CCN(c2nc(-c3cnc4ccccc4n3)cc3ccccc23)CC1
active: SR leukemia 1.45%
inactive: EKVX NSCLC 84.9% | SN12C renal 72.6% | UO-31 renal 63.2% | TK-10 renal 99.9% | ACHN renal 84% | CCRF-CEM leukemia 55.6% | MOLT-4 leukemia 54.9% | RPMI-8226 leukemia 56.7% | OVCAR-8 ovarian 89.7% | OVCAR-5 ovarian 91.1% | OVCAR-4 ovarian 100% | SK-OV-3 ovarian 92.1% | IGROV1 ovarian 73.7% | HS 578T breast 85.6% | NCI/ADR-RES ovarian 82.2%

CN1C(=O)/C(=C/C=C/c2ccco2)SC1=S
inactive: EKVX NSCLC 87.2% | SN12C renal 84.6% | UO-31 renal 58.3% | TK-10 renal 113% | ACHN renal 75.7% | CAKI-1 renal 95.2% | MOLT-4 leukemia 90.3% | SR leukemia 79.6% | RPMI-8226 leukemia 64.4% | OVCAR-8 ovarian 71.1% | OVCAR-5 ovarian 87.5% | OVCAR-4 ovarian 96.1% | SK-OV-3 ovarian 98.9% | IGROV1 ovarian 54.3% | HS 578T breast 98.1% | NCI/ADR-RES ovarian 75.6%

COc1ccc(-c2nc3cc(Cl)c(Cl)cc3n2CC(=O)N=Nc2c(O)[nH]c3ccc(Br)cc23)cc1
inactive: CCRF-CEM leukemia 39% | MOLT-4 leukemia 36.4% | SR leukemia 36.4% | RPMI-8226 leukemia 31.8% | OVCAR-8 ovarian 12% | SK-OV-3 ovarian 13.5%
active: EKVX NSCLC 4.81% | SN12C renal -20.1% | UO-31 renal -34.9% | TK-10 renal 6.26% | ACHN renal -83% | CAKI-1 renal -76.8% | OVCAR-5 ovarian -5.99% | OVCAR-4 ovarian -43.9% | IGROV1 ovarian -37.9% | HS 578T breast -8.55% | NCI/ADR-RES ovarian -1.87%

CCN1CCN(Cc2ccc(C(=O)Nc3nc4ccc(Oc5ccnc(C(=O)NC)c5)cc4s3)cc2C(F)(F)F)CC1
inactive: EKVX NSCLC 52.4% | SN12C renal 77.4% | UO-31 renal 33.2% | TK-10 renal 91.6% | ACHN renal 57.4% | A498 renal 74.1% | CCRF-CEM leukemia 60.6% | RPMI-8226 leukemia 26.4% | OVCAR-8 ovarian 60.8% | OVCAR-5 ovarian 76.7% | SK-OV-3 ovarian 83.7% | IGROV1 ovarian 70.3% | HS 578T breast 51.9% | NCI/ADR-RES ovarian 67%

Fc1ccccc1/C=C(/C1=NCCN1)n1cnc2ccccc21
inactive: EKVX NSCLC 95% | SN12C renal 97.4% | UO-31 renal 85.3% | TK-10 renal 99.4% | ACHN renal 97% | CAKI-1 renal 84.1% | CCRF-CEM leukemia 108% | MOLT-4 leukemia 106% | SR leukemia 91.7% | RPMI-8226 leukemia 96.9% | OVCAR-8 ovarian 99.6% | OVCAR-5 ovarian 94.8% | OVCAR-4 ovarian 90.9% | SK-OV-3 ovarian 93.1% | IGROV1 ovarian 95.6% | HS 578T breast 93.3% | NCI/ADR-RES ovarian 104%
